Bioassay records as filed in PubChem.
D1 potentiator: human D1 dopamine receptor positive modulation. AID 504651. HEK293 TREx D1 cells, calcium flux, dopamine EC20 potentiation. potentiation, % at 10 µM. 0.036% of 360,000 active; in the data active = potentiation above about 30%; note: 0% is about no effect
Target sequence (P21728 whole entry, looked up): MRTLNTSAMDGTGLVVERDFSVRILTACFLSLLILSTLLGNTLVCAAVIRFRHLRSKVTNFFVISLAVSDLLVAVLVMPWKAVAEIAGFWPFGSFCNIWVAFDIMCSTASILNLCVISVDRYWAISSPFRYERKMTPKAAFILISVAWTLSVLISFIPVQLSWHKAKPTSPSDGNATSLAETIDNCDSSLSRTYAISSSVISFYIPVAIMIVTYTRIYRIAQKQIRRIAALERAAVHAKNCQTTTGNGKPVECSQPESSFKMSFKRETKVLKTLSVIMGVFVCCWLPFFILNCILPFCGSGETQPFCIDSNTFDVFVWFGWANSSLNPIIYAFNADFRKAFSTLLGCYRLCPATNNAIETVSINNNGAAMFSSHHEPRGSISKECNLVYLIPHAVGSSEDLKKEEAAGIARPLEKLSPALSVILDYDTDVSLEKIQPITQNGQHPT
D1 antagonist: antagonists of human D1 dopamine receptor | HEK293 TREx D1 cells, calcium flux, dopamine EC80; active compounds read low | P21728 | activity change, negative = inhibition, % at 10 µM | 3.2% of 360,000 active; in the data active = activity change below about -30%; note: % is set by controls: 0 for no effect and ±100 for the full control effect
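Kinetic fluorescence of a calcium dye serves as the read-out. D1-expressing Hek293 Trex cells, induced overnight at 30 C, are exposed to compound for 180 s before an EC80 dopamine addition, then read 180 s further.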
ERG-DNA inh: inhibitors of human ERG Ets domain-DNA interaction | AID 624246 | 0.028% of 370,000 active | Potency, µM (top dose mostly 76.9 µM), for the others: at the highest dose FP activity, negative = inhibition, most hits filed as inhibitors | fluorescence polarization, His-ERG Ets domain / labelled DNA | P11308; active = well fitted inhibition curve with a large enough effect in the polarisation, with a control signal flat; the % refers to the polarisation;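 note: polarization taken with two DNA probes labelled with fluorescein and Texas red; potency is the fitted concentration of half-maximal effect; % of control where 0% means no effect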
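His-tagged ERG Ets domain (1 uM in the protein solution; 300mM KCl, 50mM Tris-HCl, 1mM EDTA, 1mM DTT, pH 7.5) received compound, then a probe mix of 5 nM fluorescein-DNA and 100nM Texas-615-DNA. Fluorescence polarization was read for both dyes.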
D1 agonist: agonists of human D1 dopamine receptor | activation, % at 2 µM | HEK293 T-REx D1 cells, calcium flux, agonist mode | P21728 | 1% of 360,000 active; in the data active = activation above about 30%; note: 0% is about no effect
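Tetracycline-induced HEK293 TREx D1 cells, force-coupled to calcium signalling, were dye-loaded with a no-wash calcium kit. Compound was pin-added after a 10 s baseline. Fluorescence was read kinetically at 1 cycle/s for 180 s, with calcium rises flagged as agonism.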
D3 antag: antagonists of human D3 dopamine receptor. 2.5% of 360,000 active. max response, negative = inhibition, %. D3R cells, DiscoveRx beta-arrestin luminescence, antagonist mode; active compounds read low. P35462; in the data active = max response below about -50%; note: % is set by controls: 0 for no effect and ±100 for the full control effect
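Cells plated overnight at 1500 cells/well, then exposed to library compounds with dopamine controls for 90 minutes at 37 degrees C. DiscoveRx reagent added for 30–60 minutes at room temperature; luminescence read, quantitative HTS format.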
DRD3 agonist: agonists of human D3 dopamine receptor; max activation, %; D3R DiscoveRx beta-arrestin cells, luminescence, 90 min; P35462; 0.58% of 410,000 active; in the data active = max activation above about 30%; note: 0% is about no effect
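Agonist mode: compounds and dopamine controls were applied to plated cells for 90 min at 37 degrees C after an overnight attachment at 1500 cells/well. Luminescent read-out followed 30 - 60 minutes at room temperature with DiscoveRx detection reagent.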
Numbers without * were called inactive; ? = inconclusive; . = no result given. A selection: hits, their analogues and other compounds. The true share with any hit is near 6.1%.

SMILES	D1 potentiator	D1 antagonist	ERG-DNA inh	D1 agonist	D3 antag	DRD3 agonist
Cc1ccc(C23CC4CC(CC(NC(=O)NN)(C4)C2)C3)cc1	-2	21	0%	5	-6	7
COc1ccc(C(CNC(=O)Cc2c(F)cccc2Cl)N2CCCCC2)cc1 (stereo not given)	-8	6	4%	3	-111*	-15
CC(=O)N1CCN(C(c2ccccc2)c2ccccc2)CC1	.	.	-6%	.	6	19
Cc1ccc(C(=O)N2CCCC(N(C)Cc3ccccc3)C2)s1 (stereo not given)	1	-7	18%	1	-62*	-12
Cc1ccc(Cn2c(=N)n(CC(O)COc3ccccc3)c3ccccc32)cc1 (stereo not given)	-8	-17	.	42*	-4	-2
Cc1[nH]nc(SCC(=O)N2CCCC2)c1[N+](=O)[O-]	-2	-4	2%	5	-13	2
COC(=O)c1ccc(/C=C/c2ccc3cccc(OC)c3n2)cc1	-3	-14	-5%	2	4	31*
Cc1nc(N2CCN(Cc3ccccc3)CC2)nc2c1C(=O)CCC2	-3	-16	-6%	8	-15	-3
CN1C[C@@H]2[C@@H]3C(=O)N(C)C(=O)[C@@H]3[C@](C)(C1=O)N2C(=O)c1ccc(Cl)c(Cl)c1	.	.	-6%	.	?	-21
COc1cc([N+](=O)[O-])cc(/C=N/NC(=O)c2cc(-c3ccccc3)nc3ccccc23)c1O	-8	-15	12%	2	0	7
CC1CCCCN1C/C=C/c1ccccc1[N+](=O)[O-] (stereo not given)	-5	-10	11%	4	-29	-21
OCC1(Cc2cccc(Cl)c2)CCCN(Cc2cnn(-c3ccccc3)c2)C1 (stereo not given)	-5	4	4%	4	-62*	-18
CC(=O)Nc1ccc(OS(=O)(=O)c2ccc(C(C)(C)C)cc2)cc1	-7	-56*	.	10	.	.
Cc1cc(C)cc(OCC(=O)NNC(=O)c2ccoc2C)c1	-1	-7	-13%	1	?	8
COc1cccc(NC(=O)NC2CCN(Cc3nnnn3Cc3ccc(F)cc3)CC2)c1	0	6	3%	1	29	1
COc1ccccc1CCNC(=O)Cn1ccc2cc(S(=O)(=O)N3CCCC3)ccc21	-9	-31*	5%	7	-10	2
Cc1ccc(CN2CCN(Cc3ccccc3)C(CCO)C2)s1 (stereo not given)	-2	2	-13%	3	-53*	-13
Cc1nc2ccc(C(=O)OCc3nnc(-c4ccccc4)o3)cc2nc1C	2	-7	-19%	1	9	6
COc1ccccc1CNC(=O)C1(C)CCN1C(=O)C1(c2ccccc2)CC1 (stereo not given)	.	.	.	.	-58*	-3
CN(CC(=O)NC1CCCCC1)S(=O)(=O)c1ccc2c(c1)c(=O)n(C)c(=O)n2C	-1	11	7%	1	5	19
CCCn1c(SCc2ccc(Cl)cc2)nc2c1c(=O)[nH]c(=O)n2C	2	-12	6%	0	11	5
O=C(c1ccco1)N1CCCC(N2CCN(c3cccc(C(F)(F)F)c3)CC2)C1 (stereo not given)	-1	8	-3%	1	-65*	-18
Cc1c(C(=O)Nc2nnc(C(F)(F)F)s2)oc2ccccc12	0	-38*	7%	10	32	1
CCN(CC)c1ccc(/C=C(\C#N)c2ccccn2)cc1	-2	-87*	6%	35*	-13	-10
Cc1csc(NC(=O)c2cc3c(s2)-c2ccccc2OC3)n1	3	-9	2%	3	23	9
SMILES	D1 potentiator	D1 antagonist	ERG-DNA inh	D1 agonist	D3 antag	DRD3 agonist
O=c1cc(-c2cccc(Br)c2)nc(-c2ccccc2F)o1	-4	-16	-10%	1	4	16
CCc1ccc(CNC(=O)c2cc3n(n2)CCCN(Cc2ccccc2)C3=O)cc1	-3	-47*	4%	66*	.	5
Cc1ccc(CONC(=O)c2ccc(Cl)cc2)cc1	-6	-20	0%	1	-3	-5
COc1cccc(NC(=O)c2oc3ccccc3c2NC(C)=O)c1	-8	-12	-1%	4	-55*	-33
Cc1ccc(S(=O)(=O)N2CCN(C(=O)COC(=O)Cc3ccc(Cl)cc3)CC2)c(C)c1	-3	-23	8%	4	5	2
O=C(Nc1ccc(S(=O)(=O)NCc2ccccc2)cc1)Nc1ccc2c(c1)OCO2	-10	-40*	7%	8	?	-12
CN1CC2=Cc3ccccc3OC23Oc2ccccc2C=C3C1	-16	-51*	-13%	13	-8	6
CCN(CC)S(=O)(=O)c1ccc(S(=O)(=O)Nc2ccc(C(=O)N3CCCC3)cc2)cc1	0	3	-5%	7	-56*	-13
CC(C)C[C@H]1CNC(=S)N1CC1CCN(CC2CCC(C(C)(C)C)CC2)CC1 (stereo not given in full)	.	.	3%	.	-63*	-44
CC1=C(C(=O)OCc2ccccc2)C(c2ccc(Cl)cc2Cl)NC(=O)N1CCCCCC(=O)O (stereo not given)	-4	-27	6%	-2	-20	-2
Cc1ccc(C(=O)CSc2nnc3c4ccccc4nc(C(C)(C)C)n23)cc1	-5	2	4%	2	-12	6
COc1cccc(/C=N/n2c(N)nc3ccccc32)c1OC	-9	-5	.	2	38	30*
COc1ccc(Cl)c(-c2cc(C(=O)Nc3ccc(F)cc3)[nH]n2)c1	.	.	.	.	-52*	-20
COc1ccc(-c2ccc3c(N)c(C(=O)c4ccc(OC)c(OC)c4)sc3n2)cc1	-3	-17	7%	78*	12	22
O=C(NCCN1CCC(n2c(=O)[nH]c3ccccc32)CC1)c1ccc(F)cc1	.	.	.	.	-79*	-17
CCOC(=O)c1cnc2c(C)cccc2c1Nc1ccc(OC(C)C)cc1	-1	8	1%	-1	.	-14
Cc1cccc[n+]1CC(=O)/C=C1\N(C)c2ccccc2C1(C)C	0	-1	6%	6	-9	1
O=C(Nc1ccccc1C(=O)N/N=C/c1ccco1)c1ccccc1Cl	-1	-25	-3%	-1	-20	1
CCOc1ccc(CCNC(=O)Cn2nc(CC)n3c(cc4ccccc43)c2=O)cc1	-4	-43*	5%	1	.	7
Cc1ccc(C)c(N(CC(=O)Nc2cc(Cl)ccc2Oc2ccccc2)S(C)(=O)=O)c1	-1	4	-1%	1	0	1
O=C(Nc1cc(C(F)(F)F)ccc1Cl)c1cc(S(=O)(=O)NCc2ccccc2)ccc1F	-3	-71*	6%	-2	.	-5
